Screening results deposited in PubChem BioAssay by National Center for Advancing Translational Sciences (NCATS).
In the library only some 0.49% were active in any assay of this set; here they are far more common.
EPAC1 ag – qHTS for Agonist of cAMP-regulated guanine nucleotide exchange factor 3 (EPAC1): primary screen. Rap guanine nucleotide exchange factor 3 (Homo sapiens), O95398. EPAC1 agonist qHTS, biochemical assay; response scale: 100% = response to 6.5 mM cAMP. Potency, µM (top dose mostly 154 µM), inactives show at the top dose activation, hits mostly activators. actives 0.073% (n = 360,000). AID 720707, 2013; also: nearly all actives have a fitted effect of over 60% in size
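EPAC1 100 nM, Rap1B–BODIPY-GDP 250 nM, unlabeled GDP 50 uM; compound titration; 5 min RT; kinetic read ex480/em540 at 5-min intervals ×30 min; data normalized to 6.5 mM cAMP agonist control.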
USP1-UAF1 inh – Inhibitors of USP1/UAF1: Primary Screen; actives 0.23% (n = 390,000); Ubiquitin carboxyl-terminal hydrolase 1 (Homo sapiens), O94782; recombinant USP1/UAF1, Ub-Rhodamine cleavage fluorescence; Potency, µM (top dose mostly 57.1 µM), for inactives: top-dose activity change, negative = inhibition, most hits filed as inhibitors; also: % is scaled to controls: 0 for no effect and ±100 for the full control effect; nearly all actives have a fitted effect of over 60% in size
Target sequence (O94782 whole entry, looked up): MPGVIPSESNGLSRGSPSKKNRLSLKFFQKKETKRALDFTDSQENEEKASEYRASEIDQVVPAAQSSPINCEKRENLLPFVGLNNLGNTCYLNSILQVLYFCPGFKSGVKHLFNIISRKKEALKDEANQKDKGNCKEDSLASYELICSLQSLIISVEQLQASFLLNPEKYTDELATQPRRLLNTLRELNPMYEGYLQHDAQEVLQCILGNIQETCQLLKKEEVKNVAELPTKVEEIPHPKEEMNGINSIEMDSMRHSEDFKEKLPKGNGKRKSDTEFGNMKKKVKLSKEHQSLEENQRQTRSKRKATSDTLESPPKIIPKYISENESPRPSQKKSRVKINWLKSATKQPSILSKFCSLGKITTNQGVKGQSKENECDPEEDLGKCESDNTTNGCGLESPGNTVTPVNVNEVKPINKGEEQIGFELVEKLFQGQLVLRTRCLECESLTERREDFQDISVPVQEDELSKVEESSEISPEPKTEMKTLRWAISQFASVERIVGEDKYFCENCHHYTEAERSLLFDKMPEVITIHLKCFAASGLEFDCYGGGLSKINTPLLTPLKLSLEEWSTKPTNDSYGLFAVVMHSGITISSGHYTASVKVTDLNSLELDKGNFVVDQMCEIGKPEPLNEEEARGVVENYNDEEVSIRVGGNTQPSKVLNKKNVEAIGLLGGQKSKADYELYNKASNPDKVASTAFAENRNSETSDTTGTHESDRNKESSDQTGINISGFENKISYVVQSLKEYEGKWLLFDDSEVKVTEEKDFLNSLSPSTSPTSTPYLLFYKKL
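Step one: compound is pinned into 1nM USP1/UAF1 in HEPES pH 7.8 buffer with TCEP. Step two: 15 min room-temperature incubation. Step three: Ub-Rho (150nM final) starts cleavage, tracked by fluorescence over six one-minute reads.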
EPAC1 antagonist – qHTS for Antagonist of cAMP-regulated guanine nucleotide exchange factor 3 (EPAC1): primary screen | Rap guanine nucleotide exchange factor 3 (Homo sapiens), O95398 | EPAC1 GEF assay, Rap1b-BODIPY-GDP exchange fluorescence | Potency, µM (highest dose often 115 µM), for inactives: at the top dose activity change, negative = inhibition, usual class: inhibitors | actives 0.14% (n = 360,000) | AID 720709, 2013;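 also: plate controls were vehicle for no effect and positive control for full effect; nearly all actives have a fitted effect of over 50% in size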
EPAC2 antag – qHTS for Antagonist of cAMP-regulated guanine nucleotide exchange factor 2 (EPAC2): primary screen; Rap guanine nucleotide exchange factor 4 (Homo sapiens), Q8WZA2; EPAC2 GEF exchange of Rap1B-BODIPY-GDP, fluorescence; Potency, µM (series often up to 114 µM), for the others: at the top dose activity, negative = inhibition, hits mostly inhibitors; actives 0.18% (n = 360,000); also: % is scaled to controls: 0 for no effect and ±100 for the full control effect; nearly all actives have a fitted effect of over 45% in size
EPAC2 agonist – qHTS for Agonist of cAMP-regulated guanine nucleotide exchange factor 4 (EPAC2): primary screen; AID 720711, 2013; Rap guanine nucleotide exchange factor 4 (Homo sapiens), Q8WZA2; actives 0.079% (n = 360,000); Potency, µM (titrated, usually from 154 µM), for inactives: at the highest dose activation, most hits filed as activators; EPAC2 activation, biochemical qHTS; response scale: 100% = 6.5 mM cAMP response; also: nearly all actives have a fitted effect of over 50% in size
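qHTS, titration series. 100 nM EPAC2 / 250 nM Rap1B-BODIPY-GDP / 50 uM GDP; RT; ex 480/em 540 nm, 5-min reads to 30 min. Norm. to 6.5 mM cAMP = activation.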
* = called active by the depositor; i = inactive; ? = inconclusive; . = no result given; + = active, no number. Calls follow the shape of the dose curve; as a rule, active = well fitted curve in the direction sought with a large enough effect; inconclusive = small, poorly fitted or top-dose-only effect, or another doubt; inactive = no such curve, though single readings can be large; an effect the other way counts as inactive or inconclusive. Potency is read from the fitted curve at half-maximal effect.

SMILES | EPAC1 ag | USP1-UAF1 inh | EPAC1 antagonist | EPAC2 antag | EPAC2 agonist
CCNc1ccc(Br)cc(C(=O)/C=C/c2c(Cl)cccc2Cl)c1=O | 15% | ? | ? | 2% | 14%
CCC(CN(C)C)Oc1cc(NCc2ccccc2)c2ncn(C(C)C)c2c1 (stereo not given) | -6% | 28µM* | ? | 15% | 1%
COc1ccc(C2C(=O)N(C3CCCCCC3)CC(=O)N2Cc2ccc(C)cc2)cc1 (stereo not given) | . | 4% | . | . | .
O=C(/C=C/c1ccco1)NCC1OCCc2ccccc21 (stereo not given) | -1% | -5% | 56µM* | 8% | -6%
Cn1cccc1/C=C1\CC(C(C)(C)C)C/C(=C\c2cccn2C)C1=O (stereo not given) | 6% | 11µM* | 7% | -28% | -18%
N#C/C(=C\c1cn(Cc2ccc(C#N)cc2)c2ccccc12)C(=O)NCc1cccs1 | 0% | -5% | 9% | 20% | 79µM*
Nc1ccc(C(=O)O)c(O)c1 | -3% | -20% | -3% | 9% | -3%
COc1ccc(S(=O)(=O)NC(CCSC)C(=O)NC2CCCCC2)cc1 (stereo not given) | -47% | -12% | 50µM* | 2% | 0%
COC(=O)c1ccccc1C(=O)c1cccc2ccccc12 | 7% | -11% | -17% | 45µM* | 14%
CC(C)(C)NC(=O)C(c1cc2ccccc2o1)n1c(=O)c(-c2ccco2)nc2ccccc21 (stereo not given) | -5% | . | -24% | -9% | -1%
O=C1NN(c2ccccc2)C(=O)/C1=C/c1ccc(Sc2cccc3ccccc23)o1 | -5% | ? | 56µM* | 5% | -13%
COc1cccc(/C=C2\SC(=S)N(NS(=O)(=O)c3ccccc3)C2=O)c1OC | 8% | -27% | 50µM* | ? | 1%
COc1ccccc1NC(=O)c1sc2nc(Cc3ccccc3)cc(C(F)(F)F)c2c1N | 2% | ? | -9% | 79µM* | -6%
O=C(Nc1ccc(C(=O)O)cc1)/C(=C\C=C\c1ccccc1)NC(=O)c1ccc(Br)cc1 | 3% | + | -24% | ? | 6%
CC(=O)NC(c1ccccc1)c1c(O)ccc2ccccc12 (stereo not given) | 4% | -20% | -4% | 40µM* | 1%
O=C(Nc1cc(Cl)ccc1Cl)c1ccco1 | 1% | -19% | 2% | 0% | 3%
N#C/C(=C\c1ccc(O)cc1)C(=O)NCc1ccccc1 | -1% | -14% | -10% | -3% | 8%
COc1ccc(N2CCN(CCCNC(=O)c3cnn(-c4ccc(C)cc4)c3-n3cccc3)CC2)cc1 | . | -19% | . | . | .
O=C(NCc1ccc(Cl)cc1)C(=O)NCC(c1ccc2c(c1)OCO2)N1CCOCC1 (stereo not given) | . | -18% | . | . | .
CCOc1ccccc1CNc1nc2ccccc2n1C | 3% | -4% | -12% | 3% | 6%
Cc1cc(NC(=O)CN(C)S(=O)(=O)c2ccc3c(c2)CCC(=O)N3)ccc1Br | . | -25% | . | . | .
O=C1C=CC(c2ccccc2)(c2ccccc2)CC1 | 1% | -8% | 4% | 45µM* | 12%
Cc1ccc(NC(=O)CN2C(=O)COc3ccc(S(=O)(=O)NC4CCCC4)cc32)cc1N(C)C | . | 6% | . | . | .
CCCOc1ccc(C2C(=O)N(C3CCCCCC3)CC(=O)N2Cc2ccccc2OC)cc1OC (stereo not given) | . | -5% | . | . | .
CC(/C=C1\SC(=S)N(NS(=O)(=O)c2ccccc2)C1=O)=C\c1ccccc1 | -7% | ? | 40µM* | 50µM* | 2%
SMILES | EPAC1 ag | USP1-UAF1 inh | EPAC1 antagonist | EPAC2 antag | EPAC2 agonist
O=c1ccc(-c2ccccc2)nn1Cc1ccc(Cl)cc1 | 5% | -22% | -6% | 35µM* | 9%
COC(=O)Nc1ccc(OCc2ccccc2)cc1 | 4% | -11% | 13% | 10% | 0%
CCOC(=O)C1CCCN(C(=O)Cn2nc(CC)n3c(cc4occc43)c2=O)C1 (stereo not given) | . | -10% | . | . | .
COc1ccc(Cl)cc1NC(=O)C1CCN(S(=O)(=O)c2ccc3c(c2)CCCN3C(=O)C2CCC2)CC1 | . | -6% | . | . | .
O=C(NCCCN1CCN(c2ccc(F)cc2)CC1)c1cnn(-c2ccc(F)cc2)c1-n1cccc1 | . | -11% | . | . | .
CC(=O)OCCn1c2nc(=O)[nH]c(=O)c-2nc2cc(C)c(C)cc21 | 50µM* | 28µM* | i | i | 100µM*
CCOc1cc(/C=C2\C(=O)N(c3nc(-c4ccc(Br)cc4)cs3)N=C2c2ccccc2)ccc1O | -5% | ? | 35µM* | 3% | -14%
CCOc1cccc(OCCCn2c(-c3ccc(Br)cc3)nc3ccccc3c2=O)c1 | . | -16% | . | . | .
CCC1C/C(=C\c2cc(OC)c(OC)cc2OC)C(=O)/C(=C/c2cc(OC)c(OC)cc2OC)C1 (stereo not given) | 1% | ? | -6% | 10% | 11%
COC(=O)c1ccc([C@H]2Nc3ccc(S(=O)(=O)Nc4ccc(F)cc4)cc3[C@H]3C=CC[C@H]32)cc1 | . | -2% | . | . | .
CCOc1ccc(-c2cc(C(=O)NCc3ccccc3Cl)c3ccccc3n2)cc1 | . | -5% | . | . | .
Cc1cc2ccccn2c1C(=O)c1ccccc1F | 5% | -16% | -10% | 45µM* | 12%
O=C1/C(=C/c2ccccn2)SC(=S)N1NS(=O)(=O)c1ccccc1 | 1% | -9% | -28% | -14% | -6%
CCOC(=O)c1c(C)[nH]c(CCC(=O)NC(C)c2ccccc2)c1C (stereo not given) | . | -6% | . | . | .
O=C1Nc2c(Cl)cc(Cl)cc2C1=O | 7% | 28µM* | ? | ? | 1%
CN(C)c1ccc(C=c2c3cc(O)ccc3n3c2cc(-c2ccccc2)[n+]3C)cc1 | -4% | 28µM* | -30% | -16% | 4%
COC(=O)c1sc2cccc(F)c2c1S(=O)(=O)N1CCN(c2cccc(C)c2)C(C)C1 (stereo not given) | . | -30% | . | . | .
COc1cccc2c1C(=O)c1c(O)c3c(c(O)c1C2=O)CC(O)(C(C)=O)CC3OC1CC(O)C(O)C(C)O1 (stereo not given) | 35% | 25µM* | 31% | -1% | -5%
CCOC(=O)c1cc(-c2ccccc2)n(-c2cccc(C(=O)Nc3cccc(F)c3)c2)c1C | . | -6% | . | . | .
CC(C)CCNS(=O)(=O)c1ccc(N2CCCCS2(=O)=O)cc1 | . | 5% | . | . | .
N#C/C(=C/c1ccc(N2CCCCC2)o1)C(=O)Nc1ccc(Cl)cc1 | 100µM* | 28µM* | 1% | 5% | 100µM*
